Values joined by “and” are separate entries in the source; they are usually repeats but may differ in a detail not shown here. Identical values can stand only once. Inconclusive results are not listed. A structure can be active in one record and inactive in another. Active and inactive are the calls of the source. Unless noted, calls follow the shape of the dose curve; as a rule, active = well fitted curve in the direction sought with a large enough effect in the repeat runs; inconclusive = weak or mixed curves; inactive = no such curve, though single readings can be large; an effect the other way counts as inactive or inconclusive.
What was measured:
[1] = biological target: Thyrotropin receptor (Homo sapiens) (UniProt P16473); assay: qHTS assay to identify small molecule agonists of the thyroid stimulating hormone receptor (TSHR) signaling pathway (AID 1224843; calls by dose curve; also: nearly all actives have a fitted effect of over 45% in size)
Chain of Thyrotropin receptor (Homo sapiens) (P16473 whole entry, looked up): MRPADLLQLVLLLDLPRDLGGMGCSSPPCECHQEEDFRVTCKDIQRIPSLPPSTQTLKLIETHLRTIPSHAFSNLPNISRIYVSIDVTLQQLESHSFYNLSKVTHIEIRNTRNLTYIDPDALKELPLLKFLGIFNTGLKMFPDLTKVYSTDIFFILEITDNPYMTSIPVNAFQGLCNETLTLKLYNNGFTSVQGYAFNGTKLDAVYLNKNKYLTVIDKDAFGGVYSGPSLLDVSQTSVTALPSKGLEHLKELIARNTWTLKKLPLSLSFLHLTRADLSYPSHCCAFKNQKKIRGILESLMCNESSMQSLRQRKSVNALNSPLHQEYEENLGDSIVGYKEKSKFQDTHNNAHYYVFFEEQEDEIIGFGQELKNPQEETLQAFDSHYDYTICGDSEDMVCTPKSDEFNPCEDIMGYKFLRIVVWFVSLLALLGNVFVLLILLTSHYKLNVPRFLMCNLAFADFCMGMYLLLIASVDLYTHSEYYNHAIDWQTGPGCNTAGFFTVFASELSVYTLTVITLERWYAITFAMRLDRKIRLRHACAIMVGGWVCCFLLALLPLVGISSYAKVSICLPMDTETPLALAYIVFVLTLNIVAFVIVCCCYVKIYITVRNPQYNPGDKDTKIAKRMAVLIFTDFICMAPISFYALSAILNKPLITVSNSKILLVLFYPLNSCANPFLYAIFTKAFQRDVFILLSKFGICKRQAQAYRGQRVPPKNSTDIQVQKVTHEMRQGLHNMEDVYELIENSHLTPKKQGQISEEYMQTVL
Method in brief: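 Using 15 concentrations per compound in triplicate, cAMP production was monitored in TSHR-HEK293 cells after 30 min compound incubation at RT; HTRF reagents followed, with fluorescence intensity recorded after 1 h.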

[2] = qHTS assay to identify small molecule agonists of the hypoxia (HIF-1) signaling pathway - cell viability counter screen (AID 1224844; calls by dose curve; also: nearly all actives have a fitted effect of over 50% in size)
Method in brief: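 In this counter screen, HRE-bla ME-180 cell viability after 17 hrs of compound exposure at 37C was read by CellTiter-Glo luminescence, multiplexed with the beta-lactamase reporter measurement.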

[3] = qHTS assay to identify small molecule agonists of H2AX (AID 1224845; active = well fitted activation curve with a large enough effect in the signal ratio in the repeat runs, not every such curve was filed as active; the % refers to the signal ratio)
Method in brief: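 Wild-type CHO-K1 cells plated overnight, then exposed 3 hr at 37C to compounds at 15 concentrations (0.76% DMSO). Lysed, then HTRF anti-pH2AX(S139)-cryptate/anti-H2AX-d2 detection after 24 hr at room temperature; emissions 665 and 620 nm.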

[4] = qHTS assay to identify small molecule agonists of H2AX - cell viability counter screen (AID 1224847; calls by dose curve; also: top concentration of the series differs between compounds; nearly all actives have a fitted effect of over 30% in size)
Method in brief: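 Compounds tested at 15 concentrations were incubated 3 hr at 37C with wild-type CHO-K1 cells; cellular ATP-based luminescence (CellTiter-Glo) indicated viability.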

[5] = qHTS assay to identify small molecule antagonists of the estrogen related receptor (ERR) signaling pathway from Tox21 library (AID 1224848); also: nearly all actives have a fitted effect of over 50% in size
Method in brief: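 Tox21 10K compounds in DMSO tested for ERR pathway antagonism in NTP's ERR cell line; 18 h, 37 C exposure; ONE-Glo luminescence.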

[6] = qHTS assay to identify small molecule agonists of the estrogen related receptor (ERR) signaling pathway from Tox21 library (AID 1224849; calls by dose curve; also: nearly all actives have a fitted effect of over 15% in size); details: ERR reporter cell line, ONE-Glo luciferase, 18 h
Method in brief: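 Luciferase activity in ERR pathway reporter cells served as the agonist readout; exposure lasted 18 h at 37 C, with ONE-Glo detection after 30 min at room temperature.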

[7] = qHTS RealTime-Glo MT Cell Viability Assay in HepG2 cells - 24 hour (AID 1224867); also: nearly all actives have a fitted effect of over 50% in size
Method in brief: (§1)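 Luminescence read-out: viable HepG2 cells reduce a prosubstrate to a NanoLuc substrate, giving a signal proportional to live cell number. Reads taken at 0, 8, 16, 24, 32 and 40 h of compound exposure at 37 C.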

[8] = qHTS RealTime-Glo MT Cell Viability Assay in HEK293 cells - 32 hour (AID 1224868); also: top concentration of the series differs between compounds; nearly all actives have a fitted effect of over 50% in size
Method in brief: (§2)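 Nonlytic real-time viability readout: viable cells convert prosubstrate to NanoLuc substrate, giving luminescence proportional to live cell number. HEK293, 600 cells/well, compound added after 5 h, continuous culture at 37 C.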

[9] = A CellTox Green Cytotoxicity Assay to monitor cytotoxicity in HEK293 cells - 0 hour (AID 1224869); also: nearly all actives have a fitted effect of over 50% in size
Method in brief: (§3)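 Real-time, in one plate: 600 HEK293 cells/well with dead-cell DNA dye, pinned compound after 5 h, 37 C incubation over 40 h; viable cells give no appreciable fluorescence.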

[10] = qHTS RealTime-Glo MT Cell Viability Assay in HepG2 cells - 40 hour (AID 1224870); also: nearly all actives have a fitted effect of over 50% in size
Method in brief: (§4)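 HepG2 cells mixed with RealTime-Glo MT reagents (NanoLuc plus cell-permeant prosubstrate) were seeded at 600 cells/well, incubated 5 h at 37 C/5% CO2, then pinned with compounds in DMSO; nonlytic luminescence tracked viability during 40 h treatment.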

[11] = A CellTox Green Cytotoxicity Assay to monitor cytotoxicity in HEK293 cells - 40 hour (AID 1224871); also: nearly all actives have a fitted effect of over 45% in size; also: potency is read from the fitted curve at half-maximal effect
Method in brief: as §3

[12] = qHTS RealTime-Glo MT Cell Viability Assay in HEK293 cells - 16 hour (AID 1224872)
Method in brief: as §2

[13] = qHTS RealTime-Glo MT Cell Viability Assay in HepG2 cells - 8 hour (AID 1224873); also: nearly all actives have a fitted effect of over 55% in size
Method in brief: as §4

[14] = qHTS RealTime-Glo MT Cell Viability Assay in HEK293 cells - 40 hour (AID 1224874); details: RealTime-Glo luminescence; max response: stronger effect = lower value; also: nearly all actives have a fitted effect of over 50% in size
Method in brief: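 Kinetic, non-lysing viability readout. Seed HEK293 (600/well) with reagent, incubate 5 h at 37 C/5% CO2, pin 23 nL compound in DMSO, incubate at 37 C, read luminescence at 0, 8, 16, 24, 32, 40 h.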

[15] = A CellTox Green Cytotoxicity Assay to monitor cytotoxicity in HepG2 cells - 16 hour (AID 1224876); also: nearly all actives have a fitted effect of over 45% in size; also: potency is read from the fitted curve at half-maximal effect
Method in brief: (§5)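 Cytotoxicity was tracked as dead-cell DNA fluorescence in HepG2 cells treated with test compounds at 37 C; each time-point value comes from one kinetic series spanning 0, 8, 16, 24, 32 and 40 h.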

[16] = qHTS RealTime-Glo MT Cell Viability Assay in HepG2 cells - 32 hour (AID 1224877); also: nearly all actives have a fitted effect of over 55% in size
Method in brief: as §1

[17] = A CellTox Green Cytotoxicity Assay to monitor cytotoxicity in HepG2 cells - 24 hour (AID 1224878); also: nearly all actives have a fitted effect of over 45% in size; also: potency is read from the fitted curve at half-maximal effect
Method in brief: as §5

[18] = A CellTox Green Cytotoxicity Assay to monitor cytotoxicity in HepG2 cells - 40 hour (AID 1224879); also: nearly all actives have a fitted effect of over 40% in size; also: potency is read from the fitted curve at half-maximal effect
Method in brief: as §5

[19] = A CellTox Green Cytotoxicity Assay to monitor cytotoxicity in HEK293 cells - 24 hour (AID 1224875); also: nearly all actives have a fitted effect of over 45% in size
Method in brief: as §3

[20] = qHTS assay to identify small molecule agonists of the hypoxia (HIF-1) signaling pathway (AID 1224846; active = well fitted activation curve with a large enough effect in the signal ratio in the repeat runs, not every such curve was filed as active; the % refers to the signal ratio)
Method in brief: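 ME-180 HRE-bla reporter cells; compounds in DMSO, 17 h at 37C; read-out beta-lactamase via CCF4-AM FRET.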
% is scaled to controls: 0 for no effect and ±100 for the full control effect.

Nc1ccc(S(=O)(=O)Nc2nccs2)cc1
inactive: outcome [1] | Potency [2] | outcome [3] | outcome [4] | Potency [5] | activity change, positive = activation ([6]; at 42.5 µM (top of the series)) 5.51% | activity change, positive = activation ([6]; at 92.4 µM (top of the series)) -7.05% and 5.21% and 6.11% | Potency [7] | Potency [8] | outcome [9] | Potency [10] | Potency [12] | outcome [13] | max response [14] 5.06% [middle of 4 runs] | Potency [16]
inactive and 38.9 µM (active): Potency [15] | Potency [18]
inactive and 43.6 µM (active): Potency [11] | Potency [17]

NC(=O)c1cnccn1
inactive: Potency [2] | outcome [3] | outcome [4] | Potency [5] | activity change, positive = activation ([6]; at 42.5 µM (top of the series)) 4.26% | activity change, positive = activation ([6]; at 92.4 µM (top of the series)) -0.224% and -0.902% | Potency [7] | Potency [8] | outcome [9] | Potency [10] | Potency [11] | Potency [12] | outcome [13] | max response [14] -0.816% and 11.3% and 0.0586% | Potency [19] | Potency [15] | Potency [16] | Potency [17] | Potency [18]

C[C@]12C=CC(=O)C=C1CC[C@@H]1[C@@H]2[C@@H](O)C[C@@]2(C)[C@H]1CC[C@]2(O)C(=O)CO
inactive: Potency [2] | outcome [3] | Potency [7] | Potency [8] | outcome [9] | Potency [10] | Potency [11] | Potency [12] | outcome [13] | max response [14] -4.22% and -3.97% and 0.449% | Potency [19] | Potency [15] | Potency [16] | Potency [17] | Potency [18]

O=C(O)CCCCCCCC(=O)O
inactive: outcome [1] | Potency [2] | outcome [3] | outcome [4] | Potency [7] | Potency [8] | outcome [9] | Potency [11] | Potency [12] | outcome [13] | max response [14] 2.75% and 4.95% and 3.91% | Potency [19] | Potency [15] | Potency [16] | Potency [17] | Potency [18]

Cc1cc(=O)n(-c2ccccc2)n1C
44.8 µM (active) and inactive: Potency [11]
inactive: Potency [2] | outcome [3] | Potency [5] | activity change, positive = activation ([6]; at 42.5 µM (top of the series)) 4.6% | activity change, positive = activation ([6]; at 92.4 µM (top of the series)) 1.91% and 2.64% | Potency [7] | Potency [8] | outcome [9] | Potency [12] | outcome [13] | max response [14] 5.11% and 3.11% and 1.5% | Potency [15] | Potency [16] | Potency [17] | Potency [18]

OC(Cn1cncn1)(Cn1cncn1)c1ccc(F)cc1F
inactive: outcome [1] | Potency [2] | outcome [20] | outcome [4] | Potency [5] | activity change, positive = activation ([6]; at 42.5 µM (top of the series)) 4.61% | activity change, positive = activation ([6]; at 92.4 µM (top of the series)) 8.25% and 5.79% | Potency [7] | Potency [8] | outcome [9] | Potency [10] | Potency [11] | Potency [12] | outcome [13] | max response [14] 7.44% and 0.305% and 5.93% | Potency [19] | Potency [15] | Potency [16] | Potency [17] | Potency [18]

Source: PubChem BioAssay (Tox21)
